From ChEMBL document CHEMBL1157539, “Thousands of chemical starting points for antimalarial lead identification” (Nature, 2010) come the findings set out here.

As usually defined, the Inhibition is the drop in the measured response relative to a control, in per cent.

In the assay the test system is HepG2. Briefly: GSK_TCMDC: Percent inhibition of human HepG2 cell line. Test compounds present at 10uM. In kind it is functional.
Consider `CS(=O)(=O)NCCCNCc1ccc(-c2ccc(-c3nc4cc(F)ccc4[nH]3)s2)cc1.O=C(O)C(F)(F)F`, for which the Inhibition is on record as 23%.

In turn, `COc1cc(OC)cc(-c2nn(-c3ccc([N+](=O)[O-])cc3Cl)c(=S)n2Cc2ccco2)c1` registered an Inhibition of 15%. The result for `CC(C)(C)OC(=O)N(Cc1cc(-n2nnnc2C(F)(F)F)ccc1O)[C@H]1CCCN(C(=O)OC(C)(C)C)[C@H]1c1ccccc1` reads 14%. The same measure for `Cc1ccc(NC(=O)c2nc(N3CCN(c4ccncc4)CC3)ccc2Cl)cc1F.O=C(O)C(F)(F)F`: 51%; for `CC(C)NCc1cccc(-c2cccc(-c3nc4ccccc4[nH]3)c2)c1.O=C(O)C(F)(F)F`: 11%; for `CCCC(CNCc1ccc(Cl)c(C(F)(F)F)c1)CNc1nc2cnccc2[nH]1.Cl` (stereo unspecified): 26%. The same measure for `COc1cc2ncnc(NCCc3ccccc3Cl)c2cc1OC`: 0%; for `CSc1ccc(CN2CCC(NC(=O)c3ccc(-c4cccc(Cl)c4)s3)CC2)cc1.O=C(O)C(F)(F)F`: 75%; for `CC(C)(C)C1CC(=O)CC2C(=O)N(c3ccc(Br)cc3)C(=O)C21` (stereo unspecified): 0%.

With `COc1cc(CNC2Cc3ccccc3C2)ccc1Oc1ccc2nc[nH]c2c1.O=C(O)C(F)(F)F`, the Inhibition is 30%. The same measure for `c1ccc(CN2CCC(NCc3cccc(-c4cncc5ccccc45)c3)CC2)cc1`: 29%; for `COc1ccc(S(=O)(=O)NC2CCN(CCCOc3ccnc4cc(Cl)ccc34)C2)cc1OC` (stereo unspecified): 8%; for `COc1cc(NC(=O)c2sc(-c3ccc(Cl)cc3)cc2NC(=O)N2CCCC2)ccc1OCCN1CCCC1`: 22%.

Regarding `CCCCc1cc(N2CCC(NC(C)=O)C2)nc(Nc2ccc(C)cc2)n1` (stereo unspecified), the Inhibition came out at 2%. Compound `CNCCCNCc1ccc(-c2ccc(F)c(Cl)c2)o1.Cl` registered an Inhibition of 22%. The same measure for `Cn1c(NCc2cc(F)cc3c2OCOC3)nc2cc(Nc3ccnc(Nc4cccc(CS(C)(=O)=O)c4)n3)ccc21`: 0%. The same measure for `CSC1=NC(C)(C)CC2(CC(c3cccc(C)c3)c3cc(Cl)c(O)cc3O2)N1` (stereo unspecified): 0%. As to `CC(=O)Nc1ccc(NC(=O)c2cc(-c3ccc(C)cc3O)n[nH]2)cc1`, the Inhibition is recorded as 0%.

As for `OC1=C2C(=Nc3ccccc3SC2c2cccs2)c2ccccc21` (stereo unspecified), the Inhibition is given as 8%. The same measure for `COc1cccc(NC(=O)NCCNc2ccnc(Nc3ccc(F)cc3)n2)c1`: 18%; for `O=C(Nc1ccc(Cl)cc1)c1ccc(CN2CCCN(Cc3cccc(O)c3)CC2)cc1.O=C(O)C(F)(F)F`: 52%; for `CCOc1ccc(Nc2nc(N)c3ccccc3n2)cc1.Cl`: 28%. In the case of `CCOc1cc(C(=O)NCCN(CC)c2cccc(C)c2)ccc1-c1nc2cc(Cl)ccc2[nH]1`, the Inhibition turned out to be 0%.

In turn, `Cl.N=C(NC1CC1)c1ccc2[nH]c(CCCCCc3nc4cc(C(=N)NC5CC5)ccc4[nH]3)nc2c1` came in with an Inhibition of 0%.

As for `CC1CN(c2cnn(Cc3cccc(NC(=O)Nc4cccc(C(F)(F)F)c4)c3)c(=O)c2Cl)CC(C)N1.O=C(O)C(F)(F)F` (stereo unspecified), the Inhibition came to 19%. As to `C=CCn1c(C)cc(C(=O)COc2ccc(S(=O)(=O)N3CCOCC3)cc2[N+](=O)[O-])c1C`, the Inhibition was 0%.
